The results in this text go back to the supplement of paper PMC3342239.

Molecules are shown by their SMILES. Where a name gives a salt, the structure may show the parent alone.

The test system of the experiment is Saccharomyces cerevisiae. In words: fraction of cells in G1 phase (DNA content, flow cytometry); higher = more cells with unreplicated DNA (G1 delay). As to conditions: temperature: 30 C; YPD; JTY2953 pdr5 snq2 (sensitized); drug added to: cultures diluted from stationary phase; 6-7 h. The method, boiled down:
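Overnight cultures of sensitized JTY2953 were diluted 1∶200 into drug at a final 20 µg/ml and fixed after 6–7 h, and further runs treated dividing JTY2953 or BY4741, fixing them 6 h and 4.33 h later respectively. All growth used YPD at 30°C with S. cerevisiae and library drugs. After ethanol fixation and SYTOX Green staining, flow cytometry recorded 10,000 events. The G1 fraction equals the Dean-Jett-Fox G1 peak area over the G1 plus G2/M areas.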
`NC(CO)C(=O)NNCc1ccc(O)c(O)c1O` (configuration not stated) [Benserazide HCl] (77.7459 µM): the “fraction of cells in G1 phase” value was 0.514.

For `CCC1(c2ccccc2)NC(=O)N(C)C1=O` (configuration not stated) [Mephenytoin] (91.6348 µM), the “fraction of cells in G1 phase” value worked out at 0.522.

On to `C[C@](N)(Cc1ccc(O)c(O)c1)C(=O)O` [Methyldopa] (94.6883 µM), for which the “fraction of cells in G1 phase” value is 0.412.

Consider `O=C(NCC1CCCCN1)c1cc(OCC(F)(F)F)ccc1OCC(F)(F)F` (configuration not stated) [Flecainide] (42.1585 µM), for which the “fraction of cells in G1 phase” value came out at 0.509.

With `CC(C)(O)c1ccccc1CC[C@@H](SCC1(CC(=O)O)CC1)c1cccc(/C=C/c2ccc3ccc(Cl)cc3n2)c1` [Montelukast] (34.1181 µM), the “fraction of cells in G1 phase” value worked out at 0.532.

For the compound `CCC(NC(C)C)C(O)c1ccc(O)c2[nH]c(=O)ccc12` (configuration not stated) [Procaterol hcl] (68.8787 µM), the “fraction of cells in G1 phase” value was 0.526.

Regarding `O=C(O)c1cn(-c2ccc(F)cc2)c2cc(N3CCNCC3)c(F)cc2c1=O` [Sarafloxacin HCl] (51.8977 µM), the “fraction of cells in G1 phase” value was 0.444.

Consider `Cc1cc(C(C)(C)C)c(O)c(C)c1CC1=NCCN1` [Oxymetazoline HCl] (76.8101 µM), for which the “fraction of cells in G1 phase” value came out at 0.511.

`N=C(N)N/N=C/c1c(Cl)cccc1Cl` [Guanabenz acetate] (86.548 µM): the “fraction of cells in G1 phase” value turned out to be 0.488.

Take `CC(C(=O)O)c1cccc(C(=O)c2ccccc2)c1` (configuration not stated) [Ketoprofen] (78.6509 µM): the “fraction of cells in G1 phase” value was found to be 0.502.

Turning to `CC[N+](CC)(CC)CCOc1cccc(OCC[N+](CC)(CC)CC)c1OCC[N+](CC)(CC)CC` [Gallamine triethiodide] (39.1519 µM), the “fraction of cells in G1 phase” value turned out to be 0.516.

Turning to `COC(=O)CCc1ccc(OCC(O)CNC(C)C)cc1` (configuration not stated) [Esmolol] (67.7089 µM), the “fraction of cells in G1 phase” value is 0.459.

As for `CC[C@H]1OC(=O)[C@H](C)[C@@H](O[C@H]2C[C@@](C)(OC)[C@@H](O)[C@H](C)O2)[C@H](C)[C@@H](O[C@@H]2O[C@H](C)C[C@H](N(C)C)[C@H]2O)[C@](C)(OC)C[C@@H](C)C(=O)[C@H](C)[C@@H](O)[C@]1(C)O` [Clarithromycin] (26.7389 µM), the “fraction of cells in G1 phase” value came to 0.489.

Take `NC(=O)c1ncn([C@@H]2O[C@H](CO)[C@@H](O)[C@H]2O)n1` [Ribavirin] (81.8972 µM): the “fraction of cells in G1 phase” value stood at 0.481.

Turning to `CNNCc1ccc(C(=O)NC(C)C)cc1` [Procarbazine HCl] (90.3731 µM), the “fraction of cells in G1 phase” value is 0.49.

As to `CC(C)NCC(O)COc1ccc(CC(N)=O)cc1` (configuration not stated) [Atenolol] (75.0911 µM), the “fraction of cells in G1 phase” value was found to be 0.454.

As for `Cn1nnc2c(C(N)=O)ncn2c1=O` [Temozolomide] (103.011 µM), the “fraction of cells in G1 phase” value came to 0.48.

Turning to `N=C(N)NC(=O)c1nc(Cl)c(N)nc1N` [Amiloride] (75.1597 µM), the “fraction of cells in G1 phase” value worked out at 0.516.

Regarding `CCOc1ccccc1OCCN[C@H](C)Cc1ccc(OC)c(S(N)(=O)=O)c1` [Tamsulosin HCl] (48.9571 µM), the “fraction of cells in G1 phase” value was 0.507.

Take `CN(C(=O)CCCOc1ccc2[nH]c(=O)ccc2c1)C1CCCCC1` [Cilostamide] (58.4041 µM): the “fraction of cells in G1 phase” value came to 0.499.

For `N[C@@H](Cc1ccc(O)c(O)c1)C(=O)O` [Levodopa] (101.424 µM), the “fraction of cells in G1 phase” value was determined as 0.487.

Turning to `CN(C)CCN1C(=O)c2ccccc2N(C)c2ccccc21` [Dibenzepine HCl] (67.7077 µM), the “fraction of cells in G1 phase” value was 0.479.

Consider `c1cnc(N2CCN(Cc3ccc4c(c3)OCO4)CC2)nc1` [Piribedil HCl] (67.0359 µM), for which the “fraction of cells in G1 phase” value was 0.532.

`CCn1cc(C(=O)O)c(=O)c2cc(F)c(N3CCN(C)CC3)cc21` [Pefloxacine mesylate] (59.9942 µM): the “fraction of cells in G1 phase” value was 0.465.

Consider `O=C1NC(=O)C(c2ccccc2)(c2ccccc2)N1` [Phenytoin] (79.2785 µM), for which the “fraction of cells in G1 phase” value was 0.535.

Regarding `C#C[C@]1(O)CC[C@H]2[C@@H]3[C@H](C)CC4=C(CCC(=O)C4)[C@H]3CC[C@@]21C` [Tibolone] (64.009 µM), the “fraction of cells in G1 phase” value was 0.56.

For the compound `C[C@@H]1CCC[C@H](C)N1NC(=O)c1ccc(Cl)c(S(N)(=O)=O)c1` [Clopamide] (57.8284 µM), the “fraction of cells in G1 phase” value worked out at 0.525.

On to `CN(C)C(=O)C(CCN1CCC(O)(c2ccc(Cl)cc2)CC1)(c1ccccc1)c1ccccc1` [Loperamide] (38.9864 µM), for which the “fraction of cells in G1 phase” value amounted to 0.512.

In the case of `CC1COc2c(N3CCN(C)CC3)c(F)cc3c(=O)c(C(=O)O)cn1c23` (configuration not stated) [Ofloxacin] (55.344 µM), the “fraction of cells in G1 phase” value worked out at 0.505.

Take `Cc1c(Cl)cccc1Nc1ccccc1C(=O)O` [Tolfenamic acid] (76.4204 µM): the “fraction of cells in G1 phase” value is 0.53.

Take `COC(=O)c1ccccc1O` [Methyl salicylate] (131.448 µM): the “fraction of cells in G1 phase” value was found to be 0.513.

Take `O=C(C1CCCCC1)N1CC(=O)N2CCc3ccccc3C2C1` (configuration not stated) [Praziquantel] (64.0173 µM): the “fraction of cells in G1 phase” value was found to be 0.441.
